Screening results (PubChem BioAssay)
CYP2C19 act – human CYP2C19 activators, primary screen, biochemical, luminescence; recombinant CYP2C19, luciferin-H EGE luminescence; active compounds read high; 0 = fully inhibited enzyme, 1 = untreated enzyme; activation factor at 5 µM; 96,000 tested, under 10 active;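 active = activation factor of at least 2 at 5 µM in the primary screen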;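 also: 0 = wells with 2.5 mM tranylcypromine and 1 = vehicle-only wells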
PLAP activator – PLAP enzyme activators, biochemical, luminescence, HTS. purified PLAP enzyme, luminescent substrate read-out; active compounds read high. Alkaline phosphatase, placental type (Homo sapiens), P05187. activation fold at 20 µM. hit rate 1.2% among 96,000; in the data active = activation fold above about 2
Target sequence (P05187 whole entry, looked up): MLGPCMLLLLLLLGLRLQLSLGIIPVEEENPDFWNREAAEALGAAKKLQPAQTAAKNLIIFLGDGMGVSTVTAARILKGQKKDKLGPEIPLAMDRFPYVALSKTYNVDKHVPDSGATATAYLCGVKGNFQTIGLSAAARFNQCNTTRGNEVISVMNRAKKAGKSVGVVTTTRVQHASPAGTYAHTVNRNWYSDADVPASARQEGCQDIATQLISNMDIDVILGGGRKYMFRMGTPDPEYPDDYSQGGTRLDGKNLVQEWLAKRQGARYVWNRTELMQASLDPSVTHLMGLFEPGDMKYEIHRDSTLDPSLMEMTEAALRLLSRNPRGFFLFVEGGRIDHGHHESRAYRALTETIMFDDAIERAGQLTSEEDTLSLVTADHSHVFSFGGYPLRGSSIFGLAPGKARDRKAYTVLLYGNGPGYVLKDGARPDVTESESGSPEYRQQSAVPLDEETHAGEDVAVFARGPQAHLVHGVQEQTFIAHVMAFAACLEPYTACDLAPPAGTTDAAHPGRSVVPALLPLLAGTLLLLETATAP
CYP2C9 inhib – blockers of cytochrome P450 2C9 activity – biochemical, luminescence, ADME assay, primary screen; P11712; hit rate 20% among 96,000; CYP2C9 Supersomes, luciferin-H conversion; AID 777, 2007; inhibition, % at 5 µM;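 active = blocking of liver enzyme CYP2C9 beyond about 50% at 5 µM, limit read from the data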
CYP2C19 inhib – blockers of cytochrome P450 2C19 activity – biochemical, luminescence, ADME assay, primary screen; AID 778, 2007; CYP2C19 Supersomes, luciferin-H EGE luminescence, 30 min; P33261; hit rate 21% among 96,000; inhibition, % at 5 µM;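 active = CYP2C19 inhibition above a set limit at 5 µM in the primary screen, cut at about 50% in these data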;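 also: plate controls were negative control wells for no effect and 2.5 mM tranylcypromine positive control for full effect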
CYP2C9 activ – human CYP2C9 activators, primary screen, biochemical, luminescence; Cytochrome P450 2C9 (Homo sapiens), P11712; hit rate 1.4% among 96,000; recombinant CYP2C9, luciferin-H conversion; active compounds read high; factor 1 = untreated enzyme, 0 = blocked; activation factor at 5 µM;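 active = activation factor of 2 or more for CYP2C9 at a 5 µM dose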;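 also: 0 = sulfaphenazole-blocked wells and 1 = vehicle-only wells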
Numbers without * were called inactive. Rows were chosen to be rich in hits. Some 31% of all compounds tested hit in one or more screens of this group.

SMILES	CYP2C19 act	PLAP activator	CYP2C9 inhib	CYP2C19 inhib	CYP2C9 activ
CN(Cc1ccncc1)C1CC(=O)N(c2ccc(Cl)cc2)C1=O (stereo not given)	0	1	93.5*	98.6*	0.1
CC(C)Cn1c(CNC(=O)c2ccccc2)nc2ccccc21	0.3	1	27.2	71.7*	0.7
COc1ccccc1NC(=O)Cc1coc2cc(C)ccc12	0.4	1	41.9	64.0*	0.6
Cc1ccccc1CSc1nnc(NC(=O)C2COc3ccccc3O2)s1 (stereo not given)	0.9	1.1	13.0	10.4	0.9
COc1ccc(Nc2nc(C(=O)NCCCN3CCOCC3)cs2)cc1	0.7	1.5	33.3	27.3	0.7
O=C1c2ccccc2C(Nc2ccc(Cl)cn2)N1c1cccnc1 (stereo not given)	0.2	0.9	24.6	84.7*	0.8
Cc1ccc2c(C)[nH]c(=O)cc2c1	1	0.9	4.2	4.3	1
CCC(c1nnnn1C1CCCC1)N1CCN(c2ccccc2F)CC1 (stereo not given)	0.7	1.3	55.7*	33.1	0.4
Cc1ccc(NC(=O)c2cccc(OCc3c(C)noc3C)c2)cc1	0.1	1.3	95.3*	91.1*	0
COc1ccc(C2=NOC(C(=O)NCc3ccc(F)cc3)C2)cc1OC (stereo not given)	0.5	1.4	5.9	46.2	0.9
CCc1ccc(-c2nc(CN3CCC(C(=O)NCCc4ccc(OC)c(OC)c4)CC3)c(C)o2)cc1	0.8	2.4*	37.7	19.4	0.6
CCOc1ccccc1NC1c2ccccc2C(=O)N1Cc1ccco1 (stereo not given)	0.4	1	19.0	63.4*	0.8
O=C(CN1CCCCC1)N1CCN(C(=O)CN2CCCCC2)CC1	1.2	0.9	-28.4	-18.0	1.3
COc1ccc(C(=O)N2CCN(S(=O)(=O)c3cc(Cl)ccc3OC)CC2)cc1	0.3	0.8	-16.9	67.2*	1.2
CC(C)Cc1ccc(C(C)C(=O)N2CCOCC2)cc1 (stereo not given)	0.8	1	66.3*	21.4	0.3
Cc1nc(N)sc1-c1csc(Nc2ccccn2)n1	0.5	1.6	60.6*	49.8	0.4
CCSC(=Nc1ccccc1)C1=C(O)COC1=O	1	0.9	5.1	1.4	0.9
CCN(C(C)=O)c1cccc2ccccc12	1	0.9	6.0	4.7	0.9
CCCc1cc(=O)n2c(nc3ccccc32)[nH]1	1	1	37.0	-2.4	0.6
Cc1c(C#N)c(NC(=O)c2cccc(Cl)c2)n(Cc2ccccc2)c1C	1	1	3.0	-1.2	1
COc1cccc(-c2nnc(SCC(=O)Nc3ccc(OC)c(OC)c3)n2N)c1	1	0.9	30.8	0.8	0.7
CC(C)CC(c1nnnn1Cc1ccco1)N1CCN(C2CCCC2)CC1 (stereo not given)	1	1.1	-3.1	3.7	1
O=C(NC1CCCCC1)NC1(C(=O)NCCCN2CCOCC2)CCCCC1	0.9	1.5	-0.1	8.4	1
CCN(CC)CCNC(=O)CCCNC(=O)Cn1cnc2sc(C)c(C)c2c1=O	1.2	1	-5.3	-18.1	1.1
OCCN1CCN(C(c2cccs2)c2ccc3cccnc3c2O)CC1 (stereo not given)	1.1	1.2	-0.2	-7.0	1
SMILES	CYP2C19 act	PLAP activator	CYP2C9 inhib	CYP2C19 inhib	CYP2C9 activ
COC(=O)c1noc(-c2ccc(OC)cc2)n1	1	0.9	-2.6	1.5	1
O=C(Nc1ccc2c(c1)nc1n2CCSC1)c1ccccc1	0.6	1.1	54.0*	38.5	0.5
O=C(Nc1ccc(Nc2ccccc2)cc1)C1CC1	0.4	0.9	50.1*	58.9*	0.5
Cc1cccc(NC(=O)CCn2ccnc2C)c1	0.4	0.9	14.1	62.0*	0.9
COc1cc(C(=O)O/N=C(\N)c2ccncc2)cc(OC)c1OC	0.3	1	88.6*	72.4*	0.1
O=c1c2ccccc2ncn1Cc1nc2ccccc2s1	0.2	1.3	77.3*	81.7*	0.2
Cc1ccc(C2(C)NC(=O)N(CC(=O)Nc3ccc4c(c3)OCO4)C2=O)cc1 (stereo not given)	0.6	1.1	82.3*	36.0	0.2
COc1ccc(CCNC2CCN(C)CC2)cc1OC	0.9	1.3	74.1*	10.4	0.3
CC(=O)NCC(=O)OCC(=O)c1ccc(C)c(C)c1	0.8	0.9	-12.7	20.3	1.1
CCCCCC1CC(=O)N(Cc2ccc(Cl)cc2)C(=O)N1 (stereo not given)	0.6	0.9	-36.6	40.4	1.4
COc1cccc(OC)c1OCCOc1ccccc1OC(C)C	0.2	1	-89.4	81.5*	1.9
COc1ccccc1NC(=O)C/C(N)=N/O	1	1	-7.8	3.9	1.1
O=Nc1c(O)n(Cc2cccc(Cl)c2)c2ccccc12	0.4	0.9	74.3*	55.9*	0.3
COc1ccc(/C=N/NC(=O)c2[nH]ncc2Br)c(OC)c1	0.6	1.6	-104.6	36.3	2*
Cc1occc1-c1nnc(SCC(=O)N(C)C)o1	0.9	0.9	9.0	8.4	0.9
COC(=O)Cc1c(O)ccn(Cc2ccc(F)cc2)c1=O	1	1.2	-12.7	-2.9	1.1
COc1ccc(-c2cc(C(F)(F)F)n3ncc(C(=O)NCc4ccco4)c3n2)cc1	0.5	1	54.3*	50.6*	0.5
COc1cc(C2C(C#N)=C(C)NC3=C2C(=O)CC(C)(C)C3)ccc1OCCO (stereo not given)	0.9	1.3	47.2	13.6	0.5
O=[N+]([O-])c1ccc([C@H](O)[C@H](CO)N=Cc2ccccc2O)cc1	1.2	1.1	17.5	-20.4	0.8
O=C(CSC(=S)N1CCCCC1)N1N=CCC1c1ccccc1 (stereo not given)	0.6	1	2.0	41.6	1
CCOc1ccc2nc(NCCCNS(=O)(=O)c3ccccc3)c(C#N)cc2c1	0.6	1.1	54.8*	36.4	0.5
COCCn1c(Sc2ccccc2)nc2c1c(=O)[nH]c(=O)n2C	1.1	0.9	3.9	-7.0	1
COc1ccccc1CNC(=O)COC(=O)c1ccc(S(=O)(=O)N2CCCC2)cc1	0.8	1	25.3	15.8	0.7
CCOC(=O)c1c(NC(=O)c2c(C)noc2C)sc2c1CCCCC2	1.2	1.2	-6.1	-15.7	1.1
O=C(NCCNC(=O)c1cccs1)c1ccco1	0.9	0.8	6.6	5.6	0.9
CC(C)(C)n1ncc2c(=O)n(CC(=O)NCc3ccccc3Cl)cnc21	1.1	1	-38.3	-10.2	1.4
c1ccc(Cn2nnc3c(N4CCN(Cc5ccc6c(c5)OCO6)CC4)ncnc32)cc1	0.2	1.5	85.4*	84.5*	0.1
